Among the data in PubChem BioAssay AID1063 (University of Pittsburgh Molecular Library Screening Center, 2008) are inhibition values, retold here.

Screen size: about 200,000 compounds; about 18,000 (9%) were called active. The sample holds actives, similar compounds and a random draw of the others, so the mix is not that of the screen. Unmarked numbers belong to inactive results. Cut-off read from the data, not from the text of the source: active = inhibition above about 50%; inactive = the rest.

This experiment is described as follows: antileishmanial activity against promastigotes – primary screen (AID 1063).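 Note: promastigotes grown with compound for 44 hours at 28 °C.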 Particulars: Leishmania major promastigotes, resazurin fluorescence viability; at 10 µM; stronger effect = higher value. For orientation: The colour change of resazurin is a common sign of viable cells or microbes.
Usually inhibition stands for the relative decrease from the control value, in per cent. Take `c1cc2c(cc1CCNC1CCCCCC1)OCO2`: the inhibition was 95.2% (active). On to `CCCOC(=O)C1C2c3ccccc3C(c3ccccc32)C1C(=O)O` (stereo unspecified), for which the inhibition is -5.51%. For the compound `CN1CCN(Cc2ccccc2C(F)(F)F)CC1`, the inhibition was 0.79%.

As to `CC(C)Nc1nc(Cl)nc(NC(C)C)n1`, the inhibition was 24.7%.

In the case of `CC(C)(C)[C@]1(O)C[C@@H]2OC(=O)C[C@@]23C(=O)O[C@@H]2OC(=O)[C@H](O)[C@]213`, the inhibition was -6.51%. In the case of `CC(C)N(CC#CCC1(O)c2ccccc2-c2ccccc21)C(C)C`, the inhibition is 2.06%. For the compound `CCOC(=O)C(O)(c1ccc(N)c(OC)c1)C(F)(F)F` (stereo unspecified), the inhibition is -13.8%. For `Cc1nc2ccc(N3CCN(C)CC3)cc2nc1C`, the inhibition was 3.66%. On to `COP(=O)(OC)C(NC(=O)c1ccc(C)cc1)C(Cl)(Cl)Cl` (stereo unspecified), for which the inhibition was -7.25%. In the case of `CSC1=NP(=S)(SC)N(C)c2nc3n(c21)CCC3` (stereo unspecified), the inhibition is 2.74%.

For the compound `CCN(CC)c1ccc([N+](=O)[O-])c2cccnc12`, the inhibition was 9.8%.

With `CN(C)c1nc(N(C)C)nc(N(C#N)CCCl)n1`, the inhibition was -4.48%. To `COc1ccc(CN2C(=O)NC(=O)/C(=C\c3ccc(OC)c(OC)c3OC)C2=O)cc1` belongs -6.27%; to `Cc1cccc(OP(=O)(Oc2cccc(C)c2)OC(c2ccccc2)C(F)(F)F)c1` (stereo unspecified), 57.8% (active). For `CCNc1nc2[nH]c(=O)c3c(c2s1)OC(N)=C(C#N)C3c1cccs1` (stereo unspecified), the inhibition was 56.6% (active). To `COc1ccc(-c2nn(CCC#N)cc2C(=O)O)cc1` belongs -0.84%. To `CC1CCCCN1Cc1cccnc1` (stereo unspecified) belongs -6.9%; to `CN(C)C(=O)Oc1cc(=O)n2c3c(cccc13)CCC2`, 23.7%. The same measure for `COP(=O)(NS(=O)(=O)c1ccccc1)OC`: -6.48%; for `CNP1(NC)=Nc2nn(-c3ccccc3)c(N)c2C(c2ccccc2)=N1`: -6.36%; for `O=C(Cc1ccccc1)N1CCN(C2CCCCCC2)CC1`: 64.8% (active). `O=C(C1CC(=O)N(C2CCCC2)C1)N1CCC2(CC1)OCCO2` (stereo unspecified): the inhibition was -6.1%. Regarding `CCCn1c(C(=O)c2ccccc2OC)nc2ccccc21`, the inhibition was 15%.

Take `C=CCN(CC=C)C(=O)Nc1ccc(OCC)cc1`: the inhibition was -9.24%. `COc1ccccc1N1CCN(C(CNC(=O)Oc2ccccc2)c2cccnc2)CC1` (stereo unspecified): the inhibition was 90.8% (active). As to `CN(C)P(=S)(Nc1ccccc1)C(Cl)(Cl)Cl` (stereo unspecified), the inhibition is 28.1%. To `COc1cccc(N2C(=O)NC(=O)/C(=C\c3ccc([N+](=O)[O-])s3)C2=O)c1` belongs 93.6% (active). The same measure for `CC(c1ccccc1)(c1ccccc1)c1ccncc1`: 19.2%; for `CC(=O)N(C1=NCCCS1)c1ccccc1F`: -4.7%; for `O=C(Nc1cccc(OC(=O)N2CCCCC2)c1)N1CCOCC1`: 0.65%.

For the compound `COc1ccc(C(=O)C2CCCN(Cc3ccc(C)s3)C2)cc1OC` (stereo unspecified), the inhibition is 89.4% (active). Regarding `Cc1c(C(=O)O)cccc1-n1c(C)cc(/C=C2\C(=O)NC(=O)N(c3ccc4c(c3)OCO4)C2=O)c1C`, the inhibition is 2.09%. To `CN1CCN(Cc2ccc(OC(F)(F)F)cc2)CC1` belongs 90.4% (active); to `CN(C)C(=O)NC(O)C(Cl)(Cl)Cl` (stereo unspecified), -1.83%.

As for `CC1=CC(=Cc2sc3ccccc3[n+]2C)C=C(C)O1`, the inhibition was 100% (active). The same measure for `c1ccc2sc(C3CCCNC3)nc2c1` (stereo unspecified): 31.9%. Turning to `CC(Cc1cccs1)NCc1ccc(Cl)cc1` (stereo unspecified), the inhibition was 37.3%. Regarding `O=c1[nH]c(=O)n(-c2ccccc2)c(O)c1C=NC12CN3CN(CN(C3)C1)C2`, the inhibition was -6.09%. On to `O=C(NC(c1ccc(Cl)cc1)P(=O)(Oc1ccccc1)Oc1ccccc1)OCc1ccccc1` (stereo unspecified), for which the inhibition was 10.2%.

As to `O=C(Cn1c(=O)n(CC2CS2)c2ccccc21)N1CCCCC1` (stereo unspecified), the inhibition is 2.59%. Regarding `CCOC(=O)C(O)(c1ccc(NC(=O)c2ccco2)c(OC)c1)C(F)(F)F` (stereo unspecified), the inhibition was 73.8% (active). For the compound `Cc1ccc(-c2nc3ccccc3c(=O)n2-c2ccc(Br)cn2)cc1`, the inhibition was 3.21%. The same measure for `CCOC(=O)C(O)(c1ccc(N=Cc2ccccc2O)c(C)c1)C(F)(F)F` (stereo unspecified): -7.14%. To `Cc1cccc2c(CCN)c[nH]c12` belongs 0.35%. As for `COC(=O)COc1cc(C)cc2oc(=O)c3c(c12)CCCC3`, the inhibition was -6.35%. Regarding `O=c1[nH]c(=S)n(C2CC2)c(O)c1/C=N/N1CCOCC1`, the inhibition is -5.26%. As to `Cc1ccnc(-n2c(C)cc(/C=C3\C(=O)NC(=S)N(C)C3=O)c2C)c1`, the inhibition is 70% (active).

For the compound `O=C(OCCN1CCOCC1)C1(c2ccccc2)CCCC1`, the inhibition is 1.57%. `CCOCCc1c(O)[nH]c(=S)[nH]c1=O`: the inhibition is -2.27%.

As to `CCc1nnc(NS(=O)(=O)c2ccc(N=Cc3c(O)n(-c4ccccc4)c(=O)[nH]c3=O)cc2)s1`, the inhibition was -1.81%. To `CCC(=O)CC(c1ccc([N+](=O)[O-])cc1)c1c(O)c2ccccc2oc1=O` (stereo unspecified) belongs -15.5%; to `O=C(COc1ccc2ccccc2c1)N1CCN(Cc2ccncc2)CC1`, 44.3%.

`COC(=O)C(c1ccccc1)N1CCCCCC1` (stereo unspecified): the inhibition was -3.28%. On to `CN(C)/C=C(\C=[N+](C)C)c1[nH]ncc1[N+](=O)[O-]`, for which the inhibition was -3.98%.

Turning to `Cc1cc(/C=C2/C(=O)NC(=O)N(Cc3ccco3)C2=O)c(C)n1-c1ccc(C(=O)O)cc1`, the inhibition was -6.68%. Take `N[C@@H](Cc1c[nH]c2ccccc12)c1nnc(SCc2c(F)cccc2Cl)o1`: the inhibition is -1.59%.

Turning to `COc1ccccc1N=Nc1c(O)[nH]c(=S)[nH]c1=O`, the inhibition is -4.5%. The same measure for `CC(C)Oc1cccc(C(=O)C2CCCN(C3CCOCC3)C2)c1` (stereo unspecified): 93.2% (active); for `CCOC(=O)c1c(N)n(CCN2CCOCC2)c2nc3ccccc3nc12`: 24.6%; for `O=C1/C(=C\c2ccc3c(c2)OCO3)N2CCC1CC2`: 4.04%. In the case of `O=C1NC(=O)N(c2ccccc2)C(=O)/C1=C/c1ccc([N+](=O)[O-])s1`, the inhibition is 93.8% (active).

On to `Cn1c(O)c(C=NCCN2CCNCC2)c(=O)n(C)c1=O`, for which the inhibition is -6.59%. Take `C=CCN1C(=O)C2(C(C(=O)OCC)=C(N)Oc3c2c(=O)oc2ccccc32)c2ccccc21` (stereo unspecified): the inhibition is -6.93%.

For the compound `CCCCC(=O)N/N=C/c1c(O)n(CC)c(=S)n(CC)c1=O`, the inhibition was -5.9%. Turning to `OCC#CC[N+]1(CC#Cc2ccccc2)CCCC1`, the inhibition is -1.69%. For the compound `Cc1ccc(-c2cc(C(=O)N3CCC4(CC3)OCCO4)no2)cc1`, the inhibition was 3.46%.

With `CN(C)c1ccc(/C=C2\CC3C4CC=C5CC(O)CCC5(C)C4CCC3(C)C2=O)cc1` (stereo unspecified), the inhibition is 37%. Regarding `C[N+]1(C)CCOC(O)(c2ccc(-c3ccc(C4(O)C[N+](C)(C)CCO4)cc3)cc2)C1` (stereo unspecified), the inhibition was 20.9%.

Consider `CC(=NCc1ccc2c(c1)OCO2)c1c(O)[nH]c(=O)[nH]c1=O`, for which the inhibition is -2.64%.

With `CN(C)C(=O)Oc1ccc(OCc2cccc[n+]2C)cc1`, the inhibition is -6.21%. The same measure for `CN1CCC(N(C)Cc2cccnc2)CC1`: -2.3%; for `Cc1cccc(N2C(=O)NC(=O)/C(=C\c3cnn(-c4ccccc4)c3)C2=O)c1`: -2.18%. On to `CC(C(=O)Nc1ccc(Cl)cc1Cl)N1CC=C(c2ccccc2)CC1` (stereo unspecified), for which the inhibition was -2.71%. The same measure for `O=c1c2ccccc2nc(-c2ccccc2)n1-c1ccccn1`: -4.66%; for `COc1cc(-n2c(=S)[nH]c3ccc(C)cc3c2=O)c(Cl)cc1Cl`: 43.6%; for `c1cncc(CNCCc2c[nH]c3ccccc23)c1`: 22.7%. For `CCN1CCN(c2ccc([N+](=O)[O-])cc2C#N)CC1`, the inhibition is 3.77%. To `C=CCn1c(O)c(/C=N/N2CCOCC2)c(=O)[nH]c1=S` belongs -4.94%. To `Cc1ccc(-n2c(C)cc(/C=C3\C(=O)NC(=O)N(C)C3=O)c2C)cc1C` belongs 58% (active); to `CN(C)CCCN=Cc1c(O)n(Cc2ccco2)c(=O)[nH]c1=O`, -6.14%. Take `CCOC(=O)c1c(N)n(Cc2ccccc2)c2nc3ccccc3nc12`: the inhibition is 100% (active). For the compound `CN(C)CC1CCCCC1OC(=O)c1ccc(Cl)c(Cl)c1` (stereo unspecified), the inhibition is 56.1% (active).

Consider `Nc1ccc(C(=O)N/N=C2/CN3CCC2CC3)cc1`, for which the inhibition is -7.96%. The same measure for `O=C(COC(=O)Cc1ccccc1)Nc1ccc(F)cc1`: 0.24%; for `O=C(COC(=O)c1ccccc1)Nc1ccc(Cl)cc1C(=O)c1ccccc1`: -3.5%. Turning to `Cc1ccc(-c2nn(CCC#N)cc2C(=O)O)cc1C`, the inhibition was -5.5%.

Turning to `O=C(CCN1CCCCC1)NCC(=O)Nc1ccc(Br)cc1C(=O)c1ccccc1`, the inhibition is 91.4% (active).

Take `CN1CCN(c2cc(N3CCNCC3)ccc2[N+](=O)[O-])CC1`: the inhibition was 44%.

Take `CN1CCN(C(=O)COc2ccc(C(C)(C)C)cc2Br)CC1`: the inhibition was 59.9% (active). For `CCOC(=O)C1(Cc2ccc(Cl)cc2)CCN(C(C)CCn2cccn2)CC1` (stereo unspecified), the inhibition is 80.9% (active).

With `CCN(N=Nc1nonc1OC)c1nonc1OC`, the inhibition was 0.16%.

As to `COc1ccc(NC(=O)c2cn(CCC#N)nc2-c2ccc([N+](=O)[O-])cc2)cc1`, the inhibition was -5.27%. Take `OC1/C(=C/c2ccc(C(F)(F)F)cc2)N2CCC1CC2` (stereo unspecified): the inhibition is 0.72%. Consider `Cc1ccc(Cn2nnnc2CN2CCC(n3nnc4ccccc43)CC2)cc1`, for which the inhibition was 4.28%. As for `O=C(CN1CCCCC1)Nc1ccc(Br)cc1C(=O)c1ccccc1Cl`, the inhibition is 11.2%. Regarding `CC[N+]1(C)CCCC(OC(=O)C(O)(c2ccccc2)c2ccccc2)C1` (stereo unspecified), the inhibition was -2.17%.
